Test results taken from PubChem BioAssay (NCATS).
Records with an inconclusive call do not appear. Values without a mark were called inactive. Activity calls are given as the source filed them. The call rests on the fitted dose curve; in most records, active means well fitted cell-killing curve with a large enough effect; inconclusive means small, poorly fitted or top-dose-only effect; inactive means flat fitted curve, though single readings scatter.

experiment: Quantitative highthroughput screen to assess conditional lethalithy of NOMO1 cells grown in RPMI1640 with untreated serum (RPMI+s) (AID 1963876); conditions: NOMO1 AML cells in RPMI+serum, CellTiter-Glo viability, 48 h; series mostly up to 45.8 µM; viability: at the top concentration; further: nearly all actives have a fitted effect of over 35% in size
Description: Assay Provider: Jason Cantor Ph.D.
Department of Biochemistry
University of Wisconsin-Madison, Madison, WI, USA
Chemical screening studies have identified drug sensitivities across hundreds of cancer cell lines but most putative therapeutics fail to translate. Discovery and development of drug candidates in models that more accurately reflect nutrient levels in human blood is a major challenge. Here we performed high-throughput screens in conventional versus Human Plasma-Like Medium (HPLM) to identify compounds that were "missed" when screening using the artificial culture condition. Sets of conditional anticancer compounds spanned phases of clinical development and included non-oncology drugs were assessed. […] We also traced conditional phenotypes for several chemotherapeutics to availability of HPLM-specific metabolites and confirmed others for compounds whose reported targets are encoded by nonessential genes. Our findings establish generalizable strategies for exploiting conditional lethality in HPLM to reveal therapeutic candidates and mechanisms of action in cancer cells.
Described herein are the results of each viability screens against three cell lines: NOMO1 (an acute myeloid leukemia cell line); P12-Ichikawa (a T-cell acute lymphoblastic leukemia); and SEM (a B-cell ALL). Each assay was screened using 3 different cell culture media: homemade human plasma-Like medium with 10% dialyzed fetal bovine serum (HPLM+ds); RPMI1640 with 10% untreated FBS and 5mM glucose (RPMI+s); and RPMI1640 with 10% dialyzed fetal bovine serum and 5 mM glucose (RPMI+ds).
PROTOCOL TABLE (as described by Inglese J, Shamu CE and Guy RK. 2007)
SEQUENCE No. (e.g., 1, 2, 3, etc.); […] (e.g., Cells, Incubation, Reagent, etc.); VALUE and DESCRIPTION.
1; Cells; 5 uL; white, solid bottom 1536-well Greiner assay plate.
2; Compounds; 23 nL; Kalypsis pin tool (Wako USA) equipped with a 1536-well pin head to transfer to the assay plates.
3; Incubation; 48 hours; 37C incubation.
4; Reagent; 3 uL; CellTiter Glo (Promega).
5; Incubation; 5 min, room temperature
6; Detection; Luminescence, Viewlux PerkinElmer.
NOTES (numbers refer to Sequence numbers above)
1. Briefly, 5 ul of cell reagent was dispensed using a Multidrop Combi Dispenser. The NOMO1 and SEM cells were plated at 500 cells/well and the P12-Ichikawa line at 1000 cells/well.
2. After seeding the cells, 23 nL of MIPE 4.1 library compounds (in DMSO) were added to each plate using a Kalypsys 1536 Pintool dispenser. Bortezomib at final concentration of […] and DMSO were added to each plate as positive and negative controls respectively. For each screen, MIPE 4.1 compounds were added over an eleven-point concentration range […] in 3-fold dilutions.
3. Each plate was covered with a stainless steel gasketed lid to prevent evaporation and incubated for 48 hour at 37C, 95% relative humidity, and 5% CO2.
4-5. Three microliter CellTilter-GloTM luminescent substrate mix (Promega) reagent was added to the assay plate and incubated at room temperature for 5 min.
6. The luminescence signal was measured using a ViewLux (PerkinElmer) multiplate reader with a 2 second exposure time per plate. Data for each compound were normalized as percent viability such that measurements for DMSO and the empty well controls in each plate were defined as 100% and 0%, respectively.
Potency means the concentration at half of the fitted maximal effect.

Question: With `O=S(=O)(O)CCS` as the molecule, how does the Potency read?
Answer: 743 nM (active)

Question: Which “viability” value does the source give for `O=C(O)c1ccccc1C(=O)Nc1ccc(-c2ccccc2)cc1` here?
Answer: 94.5%

Question: With `Nc1ccc(C(=O)c2cc3c(ccc4ccccc43)[nH]2)cc1` as the molecule, how does the Potency read?
Answer: 14800 nM (active)

Question: With `CCN(CC)Cc1ccc2cc(COC(=O)Nc3ccc(C(=O)NO)cc3)ccc2c1` as the molecule, how does the Potency read?
Answer: 3720 nM (active)

Question: For `O=C1CCCC2=C1C(c1[nH]ncc1Cl)N=C(Nc1nc3ccccc3o1)N2` (stereo not given), which “viability” value is on record?
Answer: 78.4%

Question: Which “viability” value does the source give for `Cc1ccccc1C(C(=O)NC1CCCCC1)N(C(=O)Cn1ccnc1C)c1cccc(F)c1` (stereo not given) here?
Answer: 107%

Question: Which “viability” value does the source give for `CN(C)c1ccccc1CN1CCCN(Cc2ccccc2N(C)C)C1c1ccncc1` here?
Answer: 83.8%

Question: With `COc1cc(C(=O)NC2CCN(C)CC2)ccc1Nc1ncc2c(n1)N(C1CCCC1)CCC(=O)N2C(C)C` as the molecule, how does the Potency read?
Answer: 20900 nM (active)

Question: Which “viability” value does the source give for `Nc1nc(N)c2nc(CNc3ccc(C(=O)NC(CCC(=O)O)C(=O)O)cc3)cnc2n1` (stereo not given) here?
Answer: 102%

Question: With `CN1[C@@H]2CCC[C@@H]1CC(NC(=O)c1nn(C)c3ccccc13)C2` (stereo not given in full) as the molecule, how does the “viability” value read?
Answer: 96.4%

Question: With `O=C(NOC[C@H](O)CO)c1ccc(F)c(F)c1Nc1ccc(I)cc1F` as the molecule, how does the Potency read?
Answer: 187 nM (active)

Question: With `CC(C)n1cnc2c(NCCCCCCNC(=O)OC(C)(C)C)nc(NCCO)nc21` as the molecule, how does the “viability” value read?
Answer: 91.9%

Question: With `C#Cc1cccc(Nc2ncnc3cc(OCCOC)c(OCCOC)cc23)c1` as the molecule, how does the “viability” value read?
Answer: 90.8%

Question: With `O=NN(CCCl)C(=O)NCCCl` as the molecule, how does the “viability” value read?
Answer: 93.5%

Question: Which Potency does the source give for `CCN1CCN(CC(=O)Nc2ccc(-c3cccc4c(=O)cc(N5CCOCC5)oc34)c3sc4ccccc4c23)CC1` here?
Answer: 4180 nM (active)

Question: With `CS(=O)(=O)c1ccc(C(=O)Nc2ccc(Cl)c(-c3ccccn3)c2)c(Cl)c1` as the molecule, how does the “viability” value read?
Answer: 93.8%

Question: Which “viability” value does the source give for `Cc1ccc(C(=O)Nc2cccc(C(F)(F)F)c2)cc1Nc1nc(-c2cccnc2)nc2c1cnn2C` here?
Answer: 97.7%

Question: Which “viability” value does the source give for `CC(C)Cn1cnc2c(N)nc3ccccc3c21` here?
Answer: 108%

Question: With `CN1CCN(C2=Nc3cc(Cl)ccc3Nc3ccccc32)CC1` as the molecule, how does the “viability” value read?
Answer: 100%

Question: Which Potency does the source give for `OCCCNc1cc(-c2ccnc(Nc3cccc(Cl)c3)n2)ccn1` here?
Answer: 187 nM (active)

Question: For `N=C(N=C(N)N)N1CCOCC1`, which “viability” value is on record?
Answer: 92.2%

Question: With `c1ccc2c(Oc3nc(Nc4ccc(N5CCOCC5)cc4)c4ncn(C5CCCCC5)c4n3)cccc2c1` as the molecule, how does the “viability” value read?
Answer: 95%

Question: With `CC=C1C2C=C(C)CC1(N)c1ccc(=O)[nH]c1C2` (stereo not given) as the molecule, how does the “viability” value read?
Answer: 99.1%

Question: For `COC1CCC(N(C(=O)C2CCC(C)CC2)c2cc(C3=CCCCC3)sc2C(=O)O)CC1` (stereo not given), which “viability” value is on record?
Answer: 96.2%

Question: Which “viability” value does the source give for `Cc1ccn(-c2ccc(-c3ncco3)cc2)c(=O)c1-c1ccc2nc(N)ncc2c1` here?
Answer: 96.6%

Question: With `OC[C@@H](O)[C@@H](O)[C@H](O)[C@@H](O)CO` as the molecule, how does the “viability” value read?
Answer: 105%

Question: With `NC(=O)NO` as the molecule, how does the Potency read?
Answer: 4690 nM (active)

Question: With `Cc1ccccc1C(C(=O)NC1CCCC1)N(C(=O)Cn1cnc2ccccc21)c1cccc(F)c1` (stereo not given) as the molecule, how does the “viability” value read?
Answer: 93.9%

Question: For `Cc1ccc(C(=O)c2cc(O)c(O)c([N+](=O)[O-])c2)cc1`, which “viability” value is on record?
Answer: 103%

Question: Which “viability” value does the source give for `N#CC(=C(N)Sc1ccccc1N)C(C#N)=C(N)Sc1ccccc1N` here?
Answer: 74.1%

Question: With `COc1cc([C@H]2Oc3cc([C@H]4Oc5cc(O)cc(O)c5C(=O)[C@H]4O)ccc3O[C@H]2CO)ccc1O` as the molecule, how does the “viability” value read?
Answer: 99.5%

Question: With `Cc1ccc2c(c1)C(=O)[C@]1(O)CCN(c3ccccc3)C1=N2` as the molecule, how does the “viability” value read?
Answer: 107%

Question: Which Potency does the source give for `CC[C@H]1CN2CCc3cc(OC)c(OC)cc3[C@H]2C[C@@H]1C[C@@H]1NCCc2cc(OC)c(OC)cc21` here?
Answer: 469 nM (active)

Question: Which “viability” value does the source give for `COC(=O)N[C@H](C(=O)N[C@@H](Cc1ccccc1)[C@@H](O)CN(Cc1ccc(-c2ccccn2)cc1)NC(=O)[C@@H](NC(=O)OC)C(C)(C)C)C(C)(C)C` here?
Answer: 94.8%

Question: With `O=c1c2ccccc2nc2n1CCc1c-2[nH]c2ccccc12` as the molecule, how does the “viability” value read?
Answer: 92.3%

Question: With `Clc1ccccc1C(c1ccccc1)(c1ccccc1)n1ccnc1` as the molecule, how does the “viability” value read?
Answer: 70.1%

Question: Which Potency does the source give for `Cc1ccnc(NS(=O)(=O)c2ccc(NC(=O)Nc3ccc(S(=O)(=O)Nc4nccc(C)n4)cc3)cc2)n1` here?
Answer: 296 nM (active)

Question: Which “viability” value does the source give for `Nc1ncnc2c1ncn2[C@@H]1O[C@@H](CO)[C@H](O)[C@H]1O` here?
Answer: 102%

Question: For `CC1(CN2CCC(n3c(=O)[nH]c4ccccc43)CC2)OCc2ccccc2-n2cccc21` (stereo not given), which “viability” value is on record?
Answer: 98.9%

Question: For `Cc1c(C)c2c(c(C)c1O)CCC(C)(COc1ccc(CC3SC(=O)NC3=O)cc1)O2` (stereo not given), which “viability” value is on record?
Answer: 98%
